Our source for the growth values is PubChem BioAssay (NCI).

Among the test systems are SR leukemia; RPMI-8226 leukemia; OVCAR-8 ovarian; OVCAR-5 ovarian; OVCAR-4 ovarian; SK-OV-3 ovarian; IGROV1 ovarian; OVCAR-3 ovarian; HS 578T breast; NCI/ADR-RES ovarian; T-47D breast; BT-549 breast; MDA-MB-435 melanoma; SW-620 colon; MCF7 breast; HCT-116 colon; HCC-2998 colon; KM12 colon.
Holding throughout (assay): NCI-60 one-dose screen, 48 h (100 = growth as untreated, 0 = no growth, -100 = all killed)
What all share (settings): 10 µM unless noted

Compounds without any hit were thinned out: in the full panel of roughly 83,000, 20% have a hit.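 A percent growth of 40 corresponds to 60% growth inhibition; 0 means no net growth; -100 means all cells died. Active threshold: below 10.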 Unmarked numbers belong to inactive results. Activity calls are given as the source filed them.

With `O=C1Nc2ccccc2C12CC(c1ccccc1)=NN2` (stereo not drawn), the growth in the experiment on SR leukemia was -7.86% (active); in the experiment on RPMI-8226 leukemia, 47.3%; with OVCAR-8 ovarian, 70.5%; in the experiment with OVCAR-5 ovarian, 83.8%; in the experiment on OVCAR-4 ovarian it was 77.2%; in the experiment on SK-OV-3 ovarian it was 59.4%. The growth in the experiment with IGROV1 ovarian was 43%; with OVCAR-3 ovarian it was 39.6%; in the experiment on HS 578T breast, 87.9%; in the experiment with NCI/ADR-RES ovarian, 41.5%; in the experiment with T-47D breast it was 60%; in the experiment on BT-549 breast, 64.4%. The growth in the experiment with MDA-MB-435 melanoma was -24.9% (active); in the experiment on SW-620 colon, 27.7%; with MCF7 breast, 19.1%; in the experiment with HCT-116 colon it was 29.4%; with HCC-2998 colon it was 75.6%; in the experiment on KM12 colon it was 43.3%.
In the case of `O=c1c2cccc3c(Nc4c(F)cccc4F)ccc(c32)c2nc3ccccc3n12`, the growth in the experiment on SR leukemia is 21.5%; in the experiment on RPMI-8226 leukemia, 75.4%; in the experiment with OVCAR-8 ovarian, 92.9%; with OVCAR-5 ovarian, 99.5%; in the experiment on OVCAR-4 ovarian, 82.9%; in the experiment on SK-OV-3 ovarian, 89.1%. In addition, the growth with IGROV1 ovarian is 53.4%; in the experiment with OVCAR-3 ovarian, 91.5%; in the experiment on HS 578T breast it was 110%; in the experiment on NCI/ADR-RES ovarian it was 95.4%; in the experiment with T-47D breast it was 52.7%; in the experiment with MDA-MB-435 melanoma, 111%. Further, the growth in the experiment on SW-620 colon is 102%; in the experiment with MCF7 breast, 20.4%; in the experiment on HCT-116 colon, 98.4%; with HCC-2998 colon, 72.7%.
With `COc1cccc(NC(=O)c2sc3nc4c(cc3c2N)CN(Cc2ccccc2)CC4)c1`, the growth with SR leukemia was 28.8%; in the experiment with RPMI-8226 leukemia, 72.7%; with OVCAR-8 ovarian, 47%; in the experiment on OVCAR-5 ovarian, 85.3%; with OVCAR-4 ovarian it was 20.5%; in the experiment on SK-OV-3 ovarian, 36.9%. The growth was 44.2% with IGROV1 ovarian; 36.4% with OVCAR-3 ovarian; 20.8% in the experiment on HS 578T breast; 63.2% in the experiment on NCI/ADR-RES ovarian; 66.1% in the experiment on T-47D breast; 4.27% (active) in the experiment on MDA-MB-435 melanoma. In addition, the growth in the experiment with SW-620 colon was 54.4%; in the experiment on MCF7 breast, 49.5%; with HCT-116 colon, 58.1%; with HCC-2998 colon, 77.3%; with KM12 colon, 48.2%.
Consider `O=C(O)c1ccc2c(c1Sc1ccccc1)C(=O)c1ccccc1C2=O`, for which the growth was 95.6% in the experiment with SR leukemia; 106% with RPMI-8226 leukemia; 105% with OVCAR-8 ovarian; 101% in the experiment on OVCAR-5 ovarian; 92.9% with OVCAR-4 ovarian; 101% in the experiment on SK-OV-3 ovarian. In addition, the growth in the experiment with IGROV1 ovarian is 92.2%; in the experiment with OVCAR-3 ovarian, 89.6%; in the experiment with HS 578T breast, 114%; in the experiment with NCI/ADR-RES ovarian, 105%; in the experiment on T-47D breast, 98.6%; in the experiment on BT-549 breast, 83.8%. Moreover, the growth is 73.1% with MDA-MB-435 melanoma; 121% with SW-620 colon; 95.4% in the experiment on MCF7 breast; 98.5% with HCT-116 colon; 105% in the experiment on HCC-2998 colon; 101% in the experiment on KM12 colon.
Turning to `COC(/C=C/c1ccc([N+](=O)[O-])cc1)OC`, the growth is 31.6% with SR leukemia; 70% with RPMI-8226 leukemia; 84.4% in the experiment on OVCAR-8 ovarian; 99.8% in the experiment on OVCAR-5 ovarian; 96.6% in the experiment with OVCAR-4 ovarian; 110% with SK-OV-3 ovarian. Moreover, the growth in the experiment with IGROV1 ovarian is 89%; in the experiment with OVCAR-3 ovarian it was 120%; in the experiment with HS 578T breast, 122%; with NCI/ADR-RES ovarian, 96%; in the experiment on T-47D breast it was 52%; in the experiment on BT-549 breast it was 118%. The growth in the experiment with MDA-MB-435 melanoma is 96.8%; in the experiment with SW-620 colon it was 85.2%; in the experiment with MCF7 breast, 77.2%; with HCT-116 colon, 27.3%; in the experiment on KM12 colon it was 110%.
`CCCCCCCCCCCCCC1=NCCN1CCO`: the growth in the experiment with SR leukemia is -4.54% (active); in the experiment with RPMI-8226 leukemia, 21%; in the experiment with OVCAR-8 ovarian, 52.6%; with OVCAR-5 ovarian it was 79.1%; in the experiment with OVCAR-4 ovarian it was 169%; in the experiment on SK-OV-3 ovarian it was 107%. Besides, the growth in the experiment with IGROV1 ovarian was 13.3%; with OVCAR-3 ovarian it was 164%; in the experiment with HS 578T breast it was 37.9%; in the experiment with NCI/ADR-RES ovarian it was 84.5%; in the experiment with T-47D breast, 65.7%; with MDA-MB-435 melanoma it was 85.3%. The growth was -38.6% (active) in the experiment with SW-620 colon, 54.8% in the experiment on MCF7 breast, -36.2% (active) in the experiment on HCT-116 colon and 71.2% in the experiment with HCC-2998 colon.
For the compound `COc1cc2c(c(OC)c1OC)-c1ccc(N=NC(N)=S)c(=O)cc1[C@@H](NC(C)=O)CC2`, the growth was 15% in the experiment with SR leukemia; 30.8% in the experiment on RPMI-8226 leukemia; 1.13% (active) in the experiment on OVCAR-8 ovarian; 48.5% in the experiment with OVCAR-5 ovarian; 33.5% in the experiment on OVCAR-4 ovarian; 12.1% with SK-OV-3 ovarian. The growth in the experiment with IGROV1 ovarian is 5.37% (active); in the experiment on OVCAR-3 ovarian, -52.2% (active); in the experiment with HS 578T breast it was 24.2%; in the experiment with NCI/ADR-RES ovarian, 82.1%; in the experiment on T-47D breast, 62.2%; in the experiment with MDA-MB-435 melanoma, 0.0927% (active). The growth in the experiment on SW-620 colon is 17.3%; in the experiment with MCF7 breast it was 8.57% (active); in the experiment on HCT-116 colon, -28.4% (active); with HCC-2998 colon it was -13.6% (active); in the experiment with KM12 colon, -31.1% (active).
For `COc1ccc2nc3cc(Cl)ccc3c(N3CCN(c4nccc(Nc5ccccc5)n4)CC3)c2c1`, the growth is 26.9% in the experiment on SR leukemia; 45.2% in the experiment with RPMI-8226 leukemia; 67.8% in the experiment on OVCAR-8 ovarian; 99.5% in the experiment with OVCAR-5 ovarian; 50.8% in the experiment on OVCAR-4 ovarian; 96.2% in the experiment on SK-OV-3 ovarian. In addition, the growth was 78.8% with IGROV1 ovarian; 50.7% in the experiment on OVCAR-3 ovarian; 88.1% in the experiment on HS 578T breast; 69.9% in the experiment with NCI/ADR-RES ovarian; 23.3% with T-47D breast; 62% in the experiment with MDA-MB-435 melanoma. The growth in the experiment on SW-620 colon was 59.7%; with MCF7 breast it was 24.3%; in the experiment with HCT-116 colon, 16.3%; in the experiment with HCC-2998 colon, 87.6%; with KM12 colon, 63.1%.
As to `CCOC(=O)c1cnc2ccc(Br)cc2c1Nc1cccc(S(=O)(=O)NC)c1`, the growth in the experiment with SR leukemia is 124%; with RPMI-8226 leukemia it was 110%; with OVCAR-8 ovarian, 101%; with OVCAR-5 ovarian, 100%; in the experiment with OVCAR-4 ovarian it was 82.4%; in the experiment with SK-OV-3 ovarian, 96.2%. Also, the growth in the experiment on IGROV1 ovarian is 89.5%; with OVCAR-3 ovarian, 104%; in the experiment on HS 578T breast, 95.8%; in the experiment on NCI/ADR-RES ovarian it was 80.4%; with T-47D breast, 86%; in the experiment with MDA-MB-435 melanoma it was 105%. Besides, the growth in the experiment with SW-620 colon was 91.9%; in the experiment on MCF7 breast it was 91.3%; with HCT-116 colon it was 84.7%; with HCC-2998 colon, 97%; with KM12 colon it was 98.7%.
